# Data: the supplement of paper PMC6555819
# Legend:
# Test in all cases: PBM binding z-score (relative to random genomic background probes); higher = stronger binding; sequences stand for … in GC…GCGATTGACAGCGTAGAATGAAGG
# [1] = system: RARb homodimer (NR concentration 270 nM)
# Method in brief: (§1)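 Ligand-free nuclear receptor dimers were bound for 1 h to custom Agilent 4×180K protein-binding microarrays. Detection used antibodies against each partner (one per run). Binding z-scores rest on regression-normalized fluorescence, with random background probes as the reference.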
# [2] = system: RARg:RXRa (NR concentration 270 nM, RXRa partner concentration 90 nM)
# Method in brief: as §1
# [3] = system: RARg homodimer (NR concentration 270 nM)
# Method in brief: as §1
# [4] = system: RXRa DBDmut IVT, anti-RXR (DBD mutation: RXRa K156A/R161A, NR concentration 90 nM)
# Method in brief: as §1
# [5] = system: RXRa homodimer (NR concentration 180 nM)
# Method in brief: as §1
# [6] = system: THRa:RXRa (NR concentration 90 nM, RXRa partner concentration 90 nM)
# Method in brief: as §1
# [7] = system: THRa homodimer (NR concentration 90 nM)
# Method in brief: as §1
# [8] = system: VDR:RXRa (NR concentration 270 nM, RXRa partner concentration 90 nM)
# Method in brief: as §1
# [9] = system: VDR homodimer (NR concentration 270 nM)
# Method in brief: as §1
Sequence,PBM binding z-score [1],PBM binding z-score [2],PBM binding z-score [3],PBM binding z-score [4],PBM binding z-score [5],PBM binding z-score [6],PBM binding z-score [7],PBM binding z-score [8],PBM binding z-score [9]
CCGACTCGGGCATAAGGTTACCATAAGCCAGCCC,1.44,1.47,0.909,-0.288,0.905,2.09,0.96,-0.121,-0.223
CCTAGTTGGACAGGAGGTCACACACCGGATATGA,3.81,4.2,3.71,1.02,3.96,3.41,2.18,3.69,2.39
ATCTCTAGGTATAGTTCAGTGAAAGATCGATAGA,1.4,0.857,1,0.996,0.686,0.473,0.453,1.04,1.12
CGTTACGGGTCACTCCAGGTTATAGCATCGGAGT,3.08,4.49,4.8,1.5,4.86,4.97,0.567,4.5,1.17
CCTACTGTGCCAAAAAGGTCATTGATGCCGATAA,4.41,4.52,3.97,1.73,4.42,3.26,1.48,4.92,3.38
TCATAAAGGTAATACAGGTGAAAGTCGGCATCTA,1.09,1.3,0.722,1.78,1.67,1.7,0.207,1.72,0.435
TCTTGTAGTTCAATAGAGGTTAAGAAAGTGCGCT,2.27,2,2,2.27,2.15,3.61,0.104,3.41,1.59
TCATATAGGTAATACAGATGAAAGTCGGCATCTA,-0.481,0.349,0.543,1.28,1.09,-0.0206,-0.254,0.886,0.0563
ATCTCTAGGTAAGACTTAGTTCAGTGAAGAACGC,1.05,0.21,0.357,0.325,0.128,0.798,0.858,0.582,0.617
CAAACTAGGTCAAGGGCAAAGTCGGTTTGTGCCA,4.17,3.94,4.68,2.01,3.06,3.27,1.43,2.54,1.79
ATATGTAGGTTAAGGGTCAATCAGGTTGGTTCGC,3.94,4.94,3.82,1.7,5.96,3.45,1.54,5.61,3.33
ATACCAAGGTGATCGTGAGGTCGCTGATACTAAC,1.68,2.37,0.989,0.175,1.43,3.3,2.48,2.39,1.6
ACTAGCAGGGCAAGGGTCACTCAAGATTAGTCCG,3.73,4.34,3.78,0.379,4.53,2.73,-0.1,2.95,1.17
CTCGAAAGGTTGTGCTCAGGTGAGTATACCAAAC,0.954,1.31,0.452,0.56,0.825,2.84,0.886,0.214,0.0434
AGTCAAAGTTCACTAGGAAACGTAAGATTCAGCT,3.48,4.86,5.62,3.98,3.71,1.3,-0.55,3.48,3.64
CATACAGGGTCAGCTAGGCCAGATTAGGGACGGC,3.37,4.39,4.22,1.47,4.12,3.18,1.09,3.94,0.951
GCATGTAGATCAAGGTTAAGAAAGACTAAGCTAA,-0.0945,0.235,0.318,0.0216,0.645,1.26,-0.345,0.22,-0.573
AATACAGGGTCACTAGGCCAGAGGAGGTACGAAT,3.25,5.14,5.04,2.54,5.66,3.34,1.54,4.09,2.73
CAAACTAGGTCAAAAGTCAAAGTCGAGCCAACCA,2.64,4.67,4.23,1.61,5.2,2.55,0.407,2.46,0.387
CCTACTGGGTCATCAGGTCATTGATATCAACGTT,4.25,5.07,5,2.14,4.38,3.97,3.17,4.24,3.06
TAGCCTAGGTCATTCAGGGGCCAGTACAGAAAGC,3.28,5.87,4.35,1.94,2.7,3.4,0.784,3.33,1.56
TTACCAATGTGAAGGTCGTTGATCCCTCTGTAGA,1.25,0.262,0.216,0.586,1.05,0.82,0.201,1.17,1.04
CCTACTGGGCCCAAGGTCATTGATTCCAATGCTC,3.52,2.64,2.42,0.382,2.82,3.22,2.76,3,2.48
CCTAGCAGGCCAATCTGGGTCTCTCAAGGCTTGA,-0.52,-0.494,-0.505,-0.243,-0.68,0.975,-0.574,-0.64,-0.65
GCGACTGGGGCAAAGCAGGTTGCCATAAGGTTGG,0.156,0.0303,0.101,-0.48,-0.0833,1.59,-0.471,-0.612,-0.513
CTCGAAAGGTCGTGCGCAGGTGAGTATACCAAAC,2.93,5.81,3.83,1.76,5.1,3.58,0.11,3.64,0.912

Sequence,PBM binding z-score [1],PBM binding z-score [2],PBM binding z-score [3],PBM binding z-score [4],PBM binding z-score [5],PBM binding z-score [6],PBM binding z-score [7],PBM binding z-score [8],PBM binding z-score [9]
CCTCCTGGGCCAAGGTCATTGATCAGTCAAAGCA,3.38,3.6,3.13,0.822,3.1,3.43,2.34,2.91,3.08
ATCTCTAGTTAAGACTCAGTTCAGTGAAGAACGC,0.624,0.145,0.575,0.575,0.126,0.594,0.6,1.2,1.67
TCTTGTAGATCAAAGGTTTAGAAAGCCGAAGCCT,-0.342,-0.312,-0.404,0.516,0.291,-0.356,-0.747,0.314,0.0902
TTAACAAGGTGAAGGTCGTTGATCCCTCTGTAGA,1.5,1.38,1.26,0.219,1.88,2.4,0.923,1.35,0.715
TCTTGTAGATCAGTAGGTTAAGAAAGCTGGCCAA,0.381,-0.0974,-0.231,0.997,0.365,0.204,0.0296,0.673,0.104
CCTTACGGGTCACGAGGTTATATCACGACGAGCG,3.93,6.16,5.48,1.94,7.11,3.77,1.34,5.38,2.09
GCTAGCAGGCCATTCGGGTCACTCAATGACGGGC,2.3,1.85,1.92,0.641,1.81,3.09,1.75,3.27,1.2
TAGCGTAGGTCATTCAGGGGCCAGTATAGAAAGC,3.37,6.52,5.07,1.79,3.93,3.56,-0.427,3.37,1.25
AGTATTAGTTGACTTAGGGCAACCGATACGACGC,1.29,0.595,1.02,0.0389,0.49,1.53,0.518,0.573,0.538
ATCTCTAGGTAAGACTCAGTTCAGAGAAGAACGC,0.397,0.254,0.549,0.3,-0.0317,0.761,0.645,0.685,1.12
GGACCGAGGGCATTCGAGTTGATAGCATGGCGAT,0.78,1.2,1.14,2.61,0.753,3.46,-0.46,3.66,3.18
TCTAGTTGGTCAAAGGTCACACACTCGAAATGCG,5.02,7.09,6.36,2.05,7.71,4.06,1.95,5.37,2.94
CAGACTGGGGCAAAGGTTACCATACTCAGTACGA,2.35,3.54,2.64,0.804,3.83,1.97,0.0193,1.93,0.311
GGAACCAGGGCATTCGAGTTGATAGCATGGCGAT,1.54,1.05,1.49,1.17,0.534,2.66,0.671,2.21,1.97
TCATATAGGTAAACAGGTGAAATTCCGTAAGTTA,0.605,0.589,0.48,1.58,1.07,0.752,0.651,1.35,0.614
CGTCGAAGGTCAAGGTCAGTGAAAGAGACTCGAA,5.05,6.76,7.33,2.59,6.08,3.98,2.07,4.25,1.98
GGAACGAGGGTATTCGAGTTGATAGCATGGCGAT,-0.529,-0.0783,0.118,0.869,0.0441,1.82,-1.03,1.18,0.63
CCGACTGGGGCATAACGTTACCATAAGCCAGCCC,-0.131,-0.0174,0.122,-0.083,-0.0796,-0.497,-0.431,-0.52,-0.0002
AATCGGAGGACAAAGGTCAGAGCTACGCCAGTGA,4.37,5.79,4.98,0.662,4.98,3.55,0.579,3.23,1.36
CAGCCTAGGTCAGGCCCAGTATAGGAGGAACGTT,2.11,2.54,3.21,-0.298,1.14,1.66,0.183,-0.208,-0.788
TTGCCAAGGTGAGCTGAGGTCGTTGATCCAACTC,1.42,1.02,0.784,-0.052,0.78,4.62,2.03,3.93,1.75
CAAACTAGGTCACGGAGGTCAAAGTCCGTGCGTA,5.44,7.06,7.31,3.08,7.23,4.74,3.58,7.92,5.9
TTACCAAGGCGAAGGTCGTTGATCCCTCTGTAGA,0.804,0.317,0.0659,0.0625,1.13,1,0.0881,0.836,0.564
ATCGAAAGGTCGACGTGGTGAGTATACACCGTTT,2.74,4.04,4.24,1.23,4.03,1.89,-0.255,2.73,0.481
AATAGCAGGCCAAGGGTCACTCAAGATTAGTCCG,3.86,4.1,3.92,0.264,4.46,2.8,0.187,2.92,1.06
ACTAGCAGGCCAAGTTTGGGACACTCAAACAAAG,0.289,0.191,0.555,-0.499,-0.592,1.45,0.404,-0.55,-0.549
